Measurements: ChEMBL document CHEMBL3988442, “University of Dundee, Small-Polar-MMV Screening Library” (2021)
For some assays here: Results with a measured potency or affinity are listed apart.

Assays:
[1] = target: T1, Methionyl-tRNA synthetase, putative (Leishmania donovani (strain BPK282A1)) (UniProt E9BF75); test: Leishmania donovani Methionine tRNA synthetase (LdMetRS):v7. Dose response assay; format: functional; set-up: conc 80 nM, time 150 minutes
T1 sequence (whole entry): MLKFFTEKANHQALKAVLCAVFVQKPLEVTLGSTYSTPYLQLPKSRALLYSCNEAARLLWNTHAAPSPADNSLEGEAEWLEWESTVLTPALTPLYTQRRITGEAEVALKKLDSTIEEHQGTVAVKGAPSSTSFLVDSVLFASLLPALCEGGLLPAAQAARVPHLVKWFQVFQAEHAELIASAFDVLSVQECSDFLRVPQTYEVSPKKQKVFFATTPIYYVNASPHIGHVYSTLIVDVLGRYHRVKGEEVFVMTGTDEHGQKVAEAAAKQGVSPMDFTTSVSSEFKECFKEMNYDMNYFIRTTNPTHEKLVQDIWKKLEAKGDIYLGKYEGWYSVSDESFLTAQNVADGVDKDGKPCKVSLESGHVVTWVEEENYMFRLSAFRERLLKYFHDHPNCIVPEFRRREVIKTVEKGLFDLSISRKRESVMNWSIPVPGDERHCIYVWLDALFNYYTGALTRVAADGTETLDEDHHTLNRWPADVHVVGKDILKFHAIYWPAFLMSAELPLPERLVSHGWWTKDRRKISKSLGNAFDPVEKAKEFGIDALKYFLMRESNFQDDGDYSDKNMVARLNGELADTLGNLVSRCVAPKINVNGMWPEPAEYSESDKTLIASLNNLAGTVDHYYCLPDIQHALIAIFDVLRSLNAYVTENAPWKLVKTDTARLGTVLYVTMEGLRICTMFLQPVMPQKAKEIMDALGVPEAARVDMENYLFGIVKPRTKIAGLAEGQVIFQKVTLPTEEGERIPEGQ

[2] = target: Protein translocase subunit SecA (Escherichia coli (strain K12)) (UniProt P10408); test: Assay to Identify E. coli SecA ATPase Inhibitors; format: functional; set-up: scale not given: direction of the effect not stated beside the values; conditions: 30 µM
[3] = target: T2, Ubiquitin-activating enzyme e1, putative (Leishmania donovani (strain BPK282A1)) (UniProt E9BSI1); test: Leishmania donovani Ubiquitin Activating Enzyme (LdE1); format: functional; set-up: scale not given: direction of the effect not stated beside the values; conditions: 30 µM
T2 sequence (whole entry): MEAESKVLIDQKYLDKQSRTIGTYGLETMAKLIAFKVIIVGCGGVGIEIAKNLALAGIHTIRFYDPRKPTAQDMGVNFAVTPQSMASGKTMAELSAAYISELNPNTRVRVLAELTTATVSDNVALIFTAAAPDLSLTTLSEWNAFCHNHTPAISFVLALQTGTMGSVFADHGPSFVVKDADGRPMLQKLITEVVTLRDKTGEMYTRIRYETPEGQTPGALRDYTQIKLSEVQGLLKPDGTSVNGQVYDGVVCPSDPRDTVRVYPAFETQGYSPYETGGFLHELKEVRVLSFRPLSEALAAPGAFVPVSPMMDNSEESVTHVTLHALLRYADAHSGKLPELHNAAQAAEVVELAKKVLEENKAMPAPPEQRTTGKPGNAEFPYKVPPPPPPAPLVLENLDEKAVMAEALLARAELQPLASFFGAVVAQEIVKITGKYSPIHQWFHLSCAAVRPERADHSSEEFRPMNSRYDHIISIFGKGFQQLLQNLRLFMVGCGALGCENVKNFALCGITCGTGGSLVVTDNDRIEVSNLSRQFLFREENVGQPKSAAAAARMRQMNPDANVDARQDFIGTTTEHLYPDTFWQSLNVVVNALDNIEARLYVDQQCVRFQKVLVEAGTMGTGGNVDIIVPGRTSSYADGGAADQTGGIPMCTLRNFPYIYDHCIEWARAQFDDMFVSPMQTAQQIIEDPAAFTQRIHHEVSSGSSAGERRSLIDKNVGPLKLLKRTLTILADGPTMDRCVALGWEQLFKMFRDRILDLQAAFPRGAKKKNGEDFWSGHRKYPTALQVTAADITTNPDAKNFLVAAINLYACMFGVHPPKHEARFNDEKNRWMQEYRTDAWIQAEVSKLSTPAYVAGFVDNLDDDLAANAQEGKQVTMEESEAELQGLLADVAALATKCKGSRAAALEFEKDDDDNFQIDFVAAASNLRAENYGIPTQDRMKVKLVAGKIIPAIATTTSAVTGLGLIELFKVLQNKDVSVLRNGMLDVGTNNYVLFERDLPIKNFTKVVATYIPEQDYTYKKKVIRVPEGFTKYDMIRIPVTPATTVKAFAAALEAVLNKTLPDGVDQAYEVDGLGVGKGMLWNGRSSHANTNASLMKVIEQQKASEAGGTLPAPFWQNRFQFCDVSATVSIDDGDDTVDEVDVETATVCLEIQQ

[4] = target: AMP-activated protein kinase, AMPK (Homo sapiens) (UniProt P54646+O43741+P54619+Q9UGJ0+Q9Y478+Q13131+Q9UGI9); test: AMP-dependent Kinase enzyme assay. An in vitro enzyme assay that detects ADP turnover that is directly proportional to AMPK activity. This uses naive AMPK that is activated during the assay with MK-8722; format: functional; set-up: scale not given: direction of the effect not stated beside the values; conditions: 30 µM
[5] = target: Sialic acid-binding Ig-like lectin 9 (Homo sapiens) (UniProt Q9Y336); test: Hs-Siglec9 ALPHAscreen SOP 20170721; set-up: scale not given: direction of the effect not stated beside the values; conditions: 10 µM
Trypanosoma cruzi = test: Trypanosoma cruzi phosphomannomutase and mannose-1-phosphate guanylyltransferase assay; format: functional; set-up: scale not given: direction of the effect not stated beside the values; conditions: 10 µM
[6] = target: T3, Arginase-2, mitochondrial (Homo sapiens) (UniProt P78540); test: in vitro enzyme assay to detect the production of urea directly proportional to the activity of Arginase II; format: functional; set-up: scale not given: in the data most compounds retested in dose-response had high values
T3 sequence (whole entry): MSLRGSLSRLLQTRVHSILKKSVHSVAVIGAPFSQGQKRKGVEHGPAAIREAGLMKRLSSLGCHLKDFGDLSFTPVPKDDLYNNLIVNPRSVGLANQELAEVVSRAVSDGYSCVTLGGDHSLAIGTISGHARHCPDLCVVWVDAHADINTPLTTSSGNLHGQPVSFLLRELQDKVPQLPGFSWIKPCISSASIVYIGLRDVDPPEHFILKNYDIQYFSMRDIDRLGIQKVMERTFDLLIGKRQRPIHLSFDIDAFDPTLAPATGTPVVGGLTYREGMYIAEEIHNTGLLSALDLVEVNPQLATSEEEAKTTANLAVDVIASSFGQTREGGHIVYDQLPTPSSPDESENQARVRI

[7] = target: T4, Proteasome subunit beta (Trypanosoma cruzi) (UniProt O96673); test: Trypanosoma cruzi proteasome chymotrypsin-like activity (TcProtChymo) assay.; format: functional; set-up: scale not given: in the data most compounds retested in dose-response had high values; conditions: 9.37 µM
T4 sequence (whole entry): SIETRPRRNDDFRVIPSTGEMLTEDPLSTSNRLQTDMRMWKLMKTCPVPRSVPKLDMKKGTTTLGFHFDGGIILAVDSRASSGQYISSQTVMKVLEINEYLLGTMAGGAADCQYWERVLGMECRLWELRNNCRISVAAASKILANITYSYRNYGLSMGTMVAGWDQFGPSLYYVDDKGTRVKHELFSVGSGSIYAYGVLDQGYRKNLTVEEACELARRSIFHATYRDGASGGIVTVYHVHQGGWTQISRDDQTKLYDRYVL

Homo sapiens = species on record: Homo sapiens; test: To identify inhibition of the IFN signalling (Jak-Stat) pathway via expression of an eGFP reporter gene under the control of an IFN-stimulated response element (ISRE) containing MxA promoter.; format: functional; set-up: scale not given: direction of the effect not stated beside the values; conditions: 30 µM
[8] = target: T5, Tyrosyl-tRNA synthetase, putative (Trypanosoma cruzi (strain CL Brener)) (UniProt Q4DSP6); test: Trypanosoma cruzi tyrosyl tRNA synthetase (TcYRS) _High Tyrosine SOP; format: functional; set-up: scale not given: in the data most compounds retested in dose-response had high values; conditions: 30 µM
T5 sequence (whole entry): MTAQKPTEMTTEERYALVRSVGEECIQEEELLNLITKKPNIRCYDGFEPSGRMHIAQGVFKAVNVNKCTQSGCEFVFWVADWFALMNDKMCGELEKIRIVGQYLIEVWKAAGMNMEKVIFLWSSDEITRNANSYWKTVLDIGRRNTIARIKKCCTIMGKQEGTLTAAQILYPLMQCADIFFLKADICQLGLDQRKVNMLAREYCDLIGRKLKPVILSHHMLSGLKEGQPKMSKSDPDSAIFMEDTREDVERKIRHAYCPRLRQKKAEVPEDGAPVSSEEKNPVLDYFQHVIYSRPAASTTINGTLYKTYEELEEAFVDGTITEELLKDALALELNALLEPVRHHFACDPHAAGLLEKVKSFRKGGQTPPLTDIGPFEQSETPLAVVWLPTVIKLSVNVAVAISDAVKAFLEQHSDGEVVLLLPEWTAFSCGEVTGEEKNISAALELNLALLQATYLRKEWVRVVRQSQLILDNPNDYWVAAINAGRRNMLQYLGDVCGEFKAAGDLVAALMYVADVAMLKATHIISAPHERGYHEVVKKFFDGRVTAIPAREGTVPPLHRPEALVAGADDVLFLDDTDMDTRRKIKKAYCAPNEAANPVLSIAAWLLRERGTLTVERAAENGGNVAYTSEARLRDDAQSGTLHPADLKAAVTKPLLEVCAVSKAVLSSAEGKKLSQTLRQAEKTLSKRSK

[9] = target: T5, Tyrosyl-tRNA synthetase, putative (Trypanosoma cruzi (strain CL Brener)); test: Trypanosoma cruzi tyrosyl tRNA synthetase (TcYRS) SOP; format: functional; set-up: scale not given: direction of the effect not stated beside the values; conditions: 30 µM
[10] = target: Chromo domain-containing protein 1 (Saccharomyces cerevisiae (strain ATCC 204508 / S288c) (Baker's yeast)) (UniProt P32657); test: ScCHD-1 Enzyme Inhibition Assay; format: functional; set-up: scale not given: in the data most compounds retested in dose-response had high values; conditions: 30 µM
Sequence of Chromo domain-containing protein 1 (Saccharomyces cerevisiae (strain ATCC 204508 / S288c) (Baker's yeast)) (P32657 whole entry, the tested form may be a part): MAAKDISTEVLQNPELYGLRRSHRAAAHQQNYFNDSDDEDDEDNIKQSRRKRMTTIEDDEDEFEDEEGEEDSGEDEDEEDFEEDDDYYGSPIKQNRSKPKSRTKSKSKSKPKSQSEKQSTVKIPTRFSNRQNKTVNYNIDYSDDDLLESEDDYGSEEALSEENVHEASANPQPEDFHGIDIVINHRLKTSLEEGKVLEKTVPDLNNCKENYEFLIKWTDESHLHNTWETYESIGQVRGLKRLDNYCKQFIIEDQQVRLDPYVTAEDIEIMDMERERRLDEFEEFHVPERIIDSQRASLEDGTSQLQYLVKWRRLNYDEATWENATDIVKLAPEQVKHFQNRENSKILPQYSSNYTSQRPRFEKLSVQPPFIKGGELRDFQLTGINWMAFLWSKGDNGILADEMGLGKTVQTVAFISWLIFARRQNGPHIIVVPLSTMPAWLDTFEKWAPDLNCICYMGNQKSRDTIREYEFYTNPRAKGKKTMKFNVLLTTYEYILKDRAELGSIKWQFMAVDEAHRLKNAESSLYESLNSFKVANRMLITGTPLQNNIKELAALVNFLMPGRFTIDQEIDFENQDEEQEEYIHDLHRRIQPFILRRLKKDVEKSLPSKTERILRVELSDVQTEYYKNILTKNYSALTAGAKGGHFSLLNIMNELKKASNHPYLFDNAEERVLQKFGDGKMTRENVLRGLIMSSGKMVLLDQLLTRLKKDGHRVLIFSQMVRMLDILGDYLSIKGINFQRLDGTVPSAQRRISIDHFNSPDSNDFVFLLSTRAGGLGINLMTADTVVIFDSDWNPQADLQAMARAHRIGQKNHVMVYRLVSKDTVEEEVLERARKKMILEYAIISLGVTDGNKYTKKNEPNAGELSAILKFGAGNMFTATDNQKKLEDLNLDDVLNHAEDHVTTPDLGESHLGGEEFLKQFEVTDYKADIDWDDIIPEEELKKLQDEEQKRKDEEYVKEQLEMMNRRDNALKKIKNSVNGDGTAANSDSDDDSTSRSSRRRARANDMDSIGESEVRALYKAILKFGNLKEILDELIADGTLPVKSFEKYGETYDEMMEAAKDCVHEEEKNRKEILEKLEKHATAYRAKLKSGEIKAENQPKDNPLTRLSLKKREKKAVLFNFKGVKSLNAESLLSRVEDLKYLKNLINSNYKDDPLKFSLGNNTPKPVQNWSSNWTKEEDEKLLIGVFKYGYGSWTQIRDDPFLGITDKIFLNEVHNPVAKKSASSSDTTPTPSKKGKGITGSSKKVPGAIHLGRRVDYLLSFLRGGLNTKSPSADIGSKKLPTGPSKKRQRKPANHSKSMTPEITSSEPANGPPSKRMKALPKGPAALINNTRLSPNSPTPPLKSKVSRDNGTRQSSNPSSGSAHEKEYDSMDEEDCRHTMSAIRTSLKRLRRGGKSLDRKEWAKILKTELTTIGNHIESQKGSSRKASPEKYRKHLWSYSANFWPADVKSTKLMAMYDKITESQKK

Sequence of Protein translocase subunit SecA (Escherichia coli (strain K12)) (P10408 whole entry): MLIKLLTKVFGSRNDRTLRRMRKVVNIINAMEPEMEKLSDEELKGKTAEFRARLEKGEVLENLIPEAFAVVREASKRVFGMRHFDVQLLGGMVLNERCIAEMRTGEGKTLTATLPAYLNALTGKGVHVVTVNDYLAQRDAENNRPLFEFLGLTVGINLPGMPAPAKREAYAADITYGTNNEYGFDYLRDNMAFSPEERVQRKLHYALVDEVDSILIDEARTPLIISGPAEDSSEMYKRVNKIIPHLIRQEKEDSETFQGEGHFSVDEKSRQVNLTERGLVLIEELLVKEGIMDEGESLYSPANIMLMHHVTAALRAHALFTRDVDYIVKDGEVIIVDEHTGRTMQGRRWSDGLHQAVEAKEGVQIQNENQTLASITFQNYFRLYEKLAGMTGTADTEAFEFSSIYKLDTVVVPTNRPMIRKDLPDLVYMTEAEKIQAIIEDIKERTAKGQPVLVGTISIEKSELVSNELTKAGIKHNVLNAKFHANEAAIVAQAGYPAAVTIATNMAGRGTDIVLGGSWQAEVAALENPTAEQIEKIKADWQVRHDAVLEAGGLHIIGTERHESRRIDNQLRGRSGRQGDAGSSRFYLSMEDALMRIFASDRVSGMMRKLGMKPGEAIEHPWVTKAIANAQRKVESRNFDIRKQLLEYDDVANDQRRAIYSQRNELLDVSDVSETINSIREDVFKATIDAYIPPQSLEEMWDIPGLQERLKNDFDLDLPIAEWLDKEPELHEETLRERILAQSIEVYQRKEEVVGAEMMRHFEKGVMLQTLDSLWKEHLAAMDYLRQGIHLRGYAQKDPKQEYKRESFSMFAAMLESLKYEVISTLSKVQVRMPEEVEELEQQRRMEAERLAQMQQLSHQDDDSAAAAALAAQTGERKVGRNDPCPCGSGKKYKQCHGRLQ
Sequence of Sialic acid-binding Ig-like lectin 9 (Homo sapiens) (Q9Y336 whole entry): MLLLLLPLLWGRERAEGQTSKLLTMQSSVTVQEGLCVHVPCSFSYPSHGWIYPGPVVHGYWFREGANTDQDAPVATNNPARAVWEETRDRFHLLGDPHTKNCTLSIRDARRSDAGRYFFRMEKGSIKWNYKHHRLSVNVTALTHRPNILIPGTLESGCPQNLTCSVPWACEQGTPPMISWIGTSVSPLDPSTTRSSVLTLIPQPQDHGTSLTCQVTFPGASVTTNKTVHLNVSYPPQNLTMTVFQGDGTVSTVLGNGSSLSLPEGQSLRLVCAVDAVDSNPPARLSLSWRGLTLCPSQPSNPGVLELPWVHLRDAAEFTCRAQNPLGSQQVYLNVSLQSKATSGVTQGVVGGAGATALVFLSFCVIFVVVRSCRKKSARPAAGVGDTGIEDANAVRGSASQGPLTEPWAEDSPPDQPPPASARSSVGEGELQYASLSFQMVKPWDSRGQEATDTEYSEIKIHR

Row | Compound | PXC50 ([1]; MAX_EFFECT 4.401408451) | PXC50 ([1]; MAX_EFFECT 5.700712589) | Percent Effect [2] [%] | Percent Effect [3] [%] | Percent Effect [4] [%] | Percent Effect [5] [%] | Percent Effect (Trypanosoma cruzi) [%] | Percent Effect ([6]; 33.3 µM) [%] | Percent Effect [7] [%] | Percent Effect (Homo sapiens) [%] | Percent Effect [8] [%] | Percent Effect [9] [%] | Percent Effect [10] [%] | Percent Effect ([6]; 30 µM) [%] | PXC50 ([1]; MAX_EFFECT 8.551068884) | PXC50 ([1]; MAX_EFFECT 15.66901408)
1 | CC1CCCN(CC(=O)N2CCC(c3ncc4c(n3)CCNC4)CC2)C1 (configuration not stated) | < 4 | < 4 | -3.77 | 2.67 | 14.5 | -3.5 | 0.394 | -0.699 | 5.02 | 3.99 | -1.06 | -3.85 | 2.27 | – | – | –
2 | FC(F)(F)C1CCc2nnc(CNCc3ccsc3)n2C1 (configuration not stated) | – | – | -4.02 | 16.2 | 1.38 | 30.8 | 5.18 | 10.2 | 10.4 | -8.39 | 5.38 | 16.1 | -13.2 | 5.95 | – | –
3 | O=C1CC(c2ccsc2)c2c(n(C3CCOCC3)[nH]c2=O)N1 (configuration not stated) | – | – | -5.06 | -30.7 | -12.7 | 0.762 | 2.36 | 2.64 | 16.4 | 1.56 | 6.35 | 15.4 | -7.86 | 2.7 | – | –
4 | COc1ccc(C(=O)N2C[C@@H](C(=O)O)[C@H](c3ccccc3C)C2)c(O)c1 | – | – | -5.13 | 5.41 | -4.36 | 32 | 1.86 | -0.248 | 9.53 | -12.1 | 6.45 | 16.1 | -2.87 | 4.87 | – | –
5 | Cc1ccc(CN2CCC(F)(F)C3(CCN(c4cnccn4)C3)C2)o1 (configuration not stated) | – | – | -2.38 | 2.7 | 11.5 | 1.13 | 0 | 3.33 | -3.13 | 0.47 | 5.94 | 3.66 | -2.36 | – | < 4 | < 4
